NPSR antag: blocks cAMP signaling of the human neuropeptide S receptor; Q6W5P4; CHO-NPSR cells, cAMP TR-FRET, antagonist mode; Potency, µM (doses to about 38.3 µM), without a hit: at the highest dose activity change, negative = inhibition, actives largely listed as inhibitors; actives 1% (n = 220,000); AID 1461; also: potency is read from the fitted curve at half-maximal effect; nearly all actives have a fitted effect of over 50% in size
12-hLO inh: inhibitors of human 12-lipoxygenase (ALOX12). actives 0.12% (n = 150,000). Potency, µM (doses to about 57.1 µM), for inactives: at the top dose activity change, negative = inhibition, most hits filed as inhibitors. AID 1452. P18054. purified 12-hLO, xylenol orange hydroperoxide absorbance; also: potency is read from the fitted curve at half-maximal effect; nearly all actives have a fitted effect of over 55% in size
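Hydroperoxide formation by human 12-lipoxygenase from 40 uM arachidonic acid was followed colorimetrically via ferric-xylenol orange complex, using the 573/405 nm absorbance ratio. Enzyme concentration was 150 nM, with 30 min reaction at room temperature.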
ALDH1A1 inh: inhibitors of human aldehyde dehydrogenase 1A1 | P00352 | Purified ALDH1A1, NADH fluorescence, propionaldehyde substrate | Potency, µM (series often up to 75.3 µM), for the others: at the top dose activity, negative = inhibition, most hits filed as inhibitors | actives 7.3% (n = 220,000) | AID 1030; active = well fitted inhibition curve with a large enough effect, not every such curve was filed as active; inconclusive = small, poorly fitted or top-dose-only effect, or another doubt; inactive = no such curve, though single readings can be large or run the other way;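 also: potency is read from the fitted curve at half-maximal effect; plate controls were no enzyme wells and a reference inhibitor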
HPGD block: inhibitors of human 15-hydroxyprostaglandin dehydrogenase (HPGD). Potency, µM, for inactives: at the highest dose activity change, negative = inhibition, most hits filed as inhibitors. purified HPGD, NADH fluorescence kinetic, PGE2 substrate. actives 4.3% (n = 150,000); active = well fitted inhibition curve with a large enough effect, not every such curve was filed as active; inconclusive = small, poorly fitted or top-dose-only effect, or another doubt; inactive = no such curve, though single readings can be large or run the other way; also: potency is read from the fitted curve at half-maximal effect
Target sequence (P15428 whole entry, looked up): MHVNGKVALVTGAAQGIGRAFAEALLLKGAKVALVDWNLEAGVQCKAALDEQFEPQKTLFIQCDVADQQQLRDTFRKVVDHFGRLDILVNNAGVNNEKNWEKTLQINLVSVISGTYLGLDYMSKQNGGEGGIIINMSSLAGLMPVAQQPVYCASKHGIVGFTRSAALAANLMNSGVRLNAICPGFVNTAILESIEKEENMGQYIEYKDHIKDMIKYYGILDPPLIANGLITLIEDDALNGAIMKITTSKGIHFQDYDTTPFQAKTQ
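NADH formation kinetics: reaction with 30 uM PGE2 and 1 mM NAD+ (final), 20 nM enzyme, Tris-HCl pH 8 with Tween 20, after 15 min compound preincubation at room temperature. Fluorescence change, last versus first of five reads.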
IMPase cell inh: membrane-permeable compound that blocks inositol monophosphatase | CHO-M1 cells, IP1 accumulation, HTRF TR-FRET ratio | inhibition (IP1 accumulation), % at 46.1 µM | 120,000 tested, under 10 active | AID 901; active = well fitted curve in the direction sought with a large enough effect in the signal ratio, not every such curve was filed as active; inconclusive = small, poorly fitted or top-dose-only effect, or a change in a side signal; inactive = no such curve, though single readings can be large or run the other way; the % refers to the signal ratio;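 also: cells stimulated with carbachol in lithium chloride buffer; plate controls were DMSO basal wells for no effect and reference inhibitor wells for full effect; higher means more IMPase inhibition seen as more IP1 and lower FRET ratio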
Target sequence (P97697 whole entry, looked up): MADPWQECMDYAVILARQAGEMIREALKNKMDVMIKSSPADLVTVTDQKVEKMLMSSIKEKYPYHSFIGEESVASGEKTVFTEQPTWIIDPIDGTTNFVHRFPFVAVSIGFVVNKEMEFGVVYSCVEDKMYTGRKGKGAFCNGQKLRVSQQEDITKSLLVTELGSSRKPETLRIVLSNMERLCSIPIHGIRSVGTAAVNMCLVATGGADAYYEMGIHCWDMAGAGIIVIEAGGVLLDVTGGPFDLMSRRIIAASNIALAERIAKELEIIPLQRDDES
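In this qHTS, compounds (final up to 46 uM) act on CHO-M1 cells that are then activated through the M1 receptor with carbachol, in pH 7.4 buffer containing 50 mM LiCl, for 30 min. IP1 accumulation is quantified by the IP-One immunoassay.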
IMPase Li inh: cell-permeable IMPase inhibitors with lithium potentiation. CHO-M1 cells, IP1 TR-FRET (IP-One), carbachol + lithium. Potency, µM (doses to about 59.4 µM), without a hit: at the top dose activity, negative = IMPase inhibition, actives largely listed as inhibitors. actives 0.35% (n = 210,000). AID 1457;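 also: IP1 builds up when IMPase is blocked and the TR-FRET signal falls; potency is read from the fitted curve at half-maximal effect; plate controls were basal vehicle for no effect and high inhibitor control for full effect; nearly all actives have a fitted effect of over 50% in size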
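CHO cells stably expressing M1 receptor (2000/well, cultured 16–30 h) treated 30 min at 37C with compound plus low lithium. Cytosolic IP1 by TR-FRET (665/620 ratio and 620 channel) after 10 min lysis; AC50 by Hill fit.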
Numbers without * were called inactive; ? = inconclusive; . = not tested or not shown; [ ] = remark or other dose. Hits are enriched below; roughly 8.9% of the tested compounds scored in any of these assays. Unless noted, calls follow the shape of the dose curve; as a rule, active = well fitted curve in the direction sought with a large enough effect; inconclusive = small, poorly fitted or top-dose-only effect, or another doubt; inactive = no such curve, though single readings can be large; an effect the other way counts as inactive or inconclusive. Unless noted, % is scaled to controls: 0 for no effect and ±100 for the full control effect.

SMILES	NPSR antag	12-hLO inh	ALDH1A1 inh	HPGD block	IMPase cell inh	IMPase Li inh
CCOc1ccccc1N1CCN(Cc2ccc(Br)s2)CC1	-21%[46.1 µM]	-23%	-15%	-5%	-6	12%[38.3 µM]
O=C(/C=C/c1ccco1)N/C(=C\c1ccccc1)C(=O)NCCc1nc2ccccc2[nH]1	3%	-2%	-1%	-8%	.	-2%
O=[N+]([O-])c1ccc(N/N=C/c2c[nH]c3ccccc23)c(S(=O)(=O)Nc2ccc(Cl)cc2)c1	16µM*	-6%	-8%	3%	2	28%[38.3 µM]
COC(=O)/C(=C/c1ccco1)NC(=O)c1ccccc1	0%	-1%	-3%	-9%	.	6%
Cc1ccc(N/C=C2\C(=O)C3(C)CCC2C3(C)C)cc1C (centres undefined)	1%	.	14µM*	.	.	-1%
O=[N+]([O-])c1cc([N+](=O)[O-])c2c(=Nc3ccccc3)n(-c3ccccc3)n(O)c2c1	?	.	0.35µM*	.	.	24%
CCCN1C(=O)/C(=C/c2ccc(C)o2)NC1=S	-18%	.	7.1µM*	.	.	10%
CCc1ccc(NC(=O)CCNS(=O)(=O)c2cccc3nonc23)cc1	-10%[46.1 µM]	-5%	22µM*	0%	12	14%[38.3 µM]
O=C(c1cccs1)N1CCN(c2ncccn2)CC1	-9%[46.1 µM]	6%	?	-16%	5	31%[38.3 µM]
CC(=O)OC(C(=O)NC1CCCCC1)c1ccc(Cl)cc1 (centres undefined)	-4%[46.1 µM]	-4%	6%	-6%	1	23%[38.3 µM]
Oc1ccc(C=Nc2cccc3ncccc23)c(O)c1	-17%[46.1 µM]	0%	-2%	-7%	-2	22%[38.3 µM]
CCn1c(C(=O)N2CCCC(C(=O)NCCCc3ccccc3)C2)cc2sccc21 (centres undefined)	-15%[46.1 µM]	7%	?	-15%	1	16%
O=C(/C=C/c1ccccc1)c1ccccc1	-17%	-3%	-13%	-23%	.	2%
CCC(=O)Nc1nnc(SCc2ccc(F)cc2)s1	-3%[46.1 µM]	1%	-1%	1%	.	1%
C=CCNC(=O)COc1ccccc1C#N	7%	.	6%	.	.	-5%
CCOc1ccccc1NC(=O)CSC1=C(C#N)C(c2ccco2)C(C(=O)Nc2nc3ccccc3s2)=C(C)N1 (centres undefined)	-37%	0%	?	?	-16	-22%
Clc1ccc(-c2n[nH]c3c2CCC3)c(Cl)c1	11%[46.1 µM]	-27%	9%	7.1µM*	?	-1%[38.3 µM]
CC(=O)Nc1ccc(S(=O)(=O)N2CCN=C2SCc2cccnc2)cc1	9%	.	?	.	.	4%
CC(=O)N(C)N1c2ccccc2CCc2ccccc21	3%	.	2%	.	.	-2%
COC1=CC(=O)C(C(=O)c2ccccc2)=CC1=O	.	-22%	?	4.5µM*	.	17%
COC(=O)c1ccc(C(NC(=O)OCc2ccccc2)/C(I)=C/[C@@H](C)C(=O)NCc2ccc(OC)c(O)c2)cc1 (some centres undefined)	.	-1%	-7%	-6%	.	4%
CCCOc1ccc(C(=O)CCNc2ccc(C)c(Cl)c2)cc1	-7%[46.1 µM]	5%	18µM*	-5%	0	3%[38.3 µM]
CCCOC(=O)Nc1cccc(C(C)=O)c1	6%[46.1 µM]	1%	-1%	10µM*	-1	-5%
Cc1cccc(C)c1-n1c(C)cc(/C=N\Nc2ccc([N+](=O)[O-])cn2)c1C	-18%[46.1 µM]	-19%	10µM*	-20%	5	50%[38.3 µM]
N#CCCN1CCN(CCC#N)CC1	-4%[46.1 µM]	-1%	16%	-3%	-6	25%[38.3 µM]
Cc1ccc(NC(=O)Cn2cccc2)cc1Cl	-2%[46.1 µM]	1%	11µM*	16µM*	-2	31%[38.3 µM]
COC(CNC(=O)c1ccc(Cn2c(=S)[nH]c3cc4c(cc3c2=O)OCO4)cc1)OC	-21%[46.1 µM]	-20%	-4%	.	-4	.
COc1ccccc1N(CC(=O)N/N=C/c1ccc(OCC(=O)NCc2ccco2)cc1)S(=O)(=O)c1ccc(C)cc1	-20%[46.1 µM]	3%	-10%	16µM*	-1	34%[38.3 µM]
